Reference: article PMC7862700, “An all-to-all approach to the identification of sequence-specific readers for epigenetic DNA modifications on cytosine”

Tests used:
Assay in all cases: DAPPL (digital affinity profiling via proximity ligation, sequencing); 10 mM Tris-HCl pH 7.5, 50 mM NaCl, 1 mM DTT, 4% glycerol, room temperature, 30 min; GST-TFs on glutathione beads, 16-mer random dsDNA library, 0.1% formaldehyde crosslink after washing; high values mean tight binding
FLI1 = molecular target: T1, FLI1 (Homo sapiens, UniProt Q01543 1-452); conditions: protein: recombinant; tags: N-terminal GST; dsDNA, one strand shown
T1 sequence: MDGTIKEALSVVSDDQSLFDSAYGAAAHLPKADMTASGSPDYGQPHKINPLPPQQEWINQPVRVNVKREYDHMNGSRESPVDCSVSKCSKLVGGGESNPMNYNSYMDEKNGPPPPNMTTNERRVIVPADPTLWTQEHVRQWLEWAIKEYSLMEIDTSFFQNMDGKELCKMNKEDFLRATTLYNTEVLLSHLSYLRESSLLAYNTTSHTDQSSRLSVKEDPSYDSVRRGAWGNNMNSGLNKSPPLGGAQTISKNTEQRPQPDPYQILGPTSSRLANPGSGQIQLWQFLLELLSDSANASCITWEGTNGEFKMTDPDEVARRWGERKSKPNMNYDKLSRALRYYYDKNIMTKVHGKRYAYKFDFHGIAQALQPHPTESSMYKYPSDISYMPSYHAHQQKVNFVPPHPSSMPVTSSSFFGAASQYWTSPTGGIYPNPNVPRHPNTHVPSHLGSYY
How it was run: (§1)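 GST fusions of human transcription factors were expressed in yeast and captured with glutathione beads. Once given DNA barcodes and pooled alongside a tag-only sample, they were incubated for 30 min at room temperature with 200 nmole of a random double-stranded 16-mer DNA library in Tris/NaCl/DTT/glycerol buffer, then washed, crosslinked (0.1% formaldehyde), proximity-ligated, PCR-amplified and sequenced on an Illumina NextSeq500. The binding signal of each hexamer is its read frequency for a factor divided by its frequency for the tag-only sample.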

ELK1 = molecular target: T2, ELK1 (Homo sapiens, UniProt P19419 1-428); conditions: protein: recombinant; tags: N-terminal GST; dsDNA, one strand shown
T2 sequence: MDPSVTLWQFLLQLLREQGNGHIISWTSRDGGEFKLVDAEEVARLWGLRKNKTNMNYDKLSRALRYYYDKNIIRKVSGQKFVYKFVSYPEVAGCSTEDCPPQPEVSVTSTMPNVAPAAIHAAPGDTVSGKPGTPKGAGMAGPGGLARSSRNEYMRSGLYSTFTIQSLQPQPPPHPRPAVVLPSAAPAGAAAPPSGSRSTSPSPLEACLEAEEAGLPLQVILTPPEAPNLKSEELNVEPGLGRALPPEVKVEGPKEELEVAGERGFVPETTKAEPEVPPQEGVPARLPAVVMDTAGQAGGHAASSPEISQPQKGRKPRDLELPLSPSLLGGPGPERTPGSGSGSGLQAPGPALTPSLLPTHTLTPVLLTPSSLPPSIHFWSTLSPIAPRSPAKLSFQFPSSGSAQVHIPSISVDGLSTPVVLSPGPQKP
How it was run: as §1

GABPA = molecular target: T3, GABPA (Homo sapiens, UniProt Q06546 1-454); conditions: protein: recombinant; tags: N-terminal GST; dsDNA, one strand shown
T3 sequence: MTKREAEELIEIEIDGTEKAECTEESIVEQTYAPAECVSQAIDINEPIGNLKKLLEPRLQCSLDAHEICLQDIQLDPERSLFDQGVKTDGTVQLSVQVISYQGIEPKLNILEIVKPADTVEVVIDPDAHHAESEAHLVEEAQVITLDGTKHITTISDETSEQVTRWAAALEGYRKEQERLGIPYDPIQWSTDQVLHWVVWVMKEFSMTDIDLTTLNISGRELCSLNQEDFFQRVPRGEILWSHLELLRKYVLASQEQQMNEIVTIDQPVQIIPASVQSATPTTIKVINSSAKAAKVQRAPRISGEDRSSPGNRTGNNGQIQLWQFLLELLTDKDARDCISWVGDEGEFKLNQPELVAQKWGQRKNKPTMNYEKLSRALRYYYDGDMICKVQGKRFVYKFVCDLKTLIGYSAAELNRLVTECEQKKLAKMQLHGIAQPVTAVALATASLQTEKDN
How it was run: as §1

ERG = molecular target: T4, ERG (Homo sapiens, UniProt P11308 1-479); conditions: protein: recombinant; tags: N-terminal GST; dsDNA, one strand shown
T4 sequence: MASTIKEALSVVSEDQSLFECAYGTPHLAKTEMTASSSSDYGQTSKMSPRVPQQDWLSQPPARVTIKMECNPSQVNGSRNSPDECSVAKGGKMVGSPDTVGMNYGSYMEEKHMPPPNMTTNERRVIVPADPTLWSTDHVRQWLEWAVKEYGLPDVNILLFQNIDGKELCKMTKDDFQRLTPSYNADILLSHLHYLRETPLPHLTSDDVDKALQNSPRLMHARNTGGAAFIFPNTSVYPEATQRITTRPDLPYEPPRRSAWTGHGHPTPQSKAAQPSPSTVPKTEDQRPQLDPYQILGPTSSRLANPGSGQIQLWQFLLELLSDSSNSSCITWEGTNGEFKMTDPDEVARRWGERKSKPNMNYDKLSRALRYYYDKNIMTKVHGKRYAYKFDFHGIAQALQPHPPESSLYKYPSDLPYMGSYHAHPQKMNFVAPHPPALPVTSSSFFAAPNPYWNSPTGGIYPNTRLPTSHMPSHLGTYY
How it was run: as §1

ELF1 = ELF1 (Homo sapiens, UniProt P32519 1-619); conditions: protein: recombinant; tags: N-terminal GST; dsDNA, one strand shown
ELF1, sequence (P32519 whole entry): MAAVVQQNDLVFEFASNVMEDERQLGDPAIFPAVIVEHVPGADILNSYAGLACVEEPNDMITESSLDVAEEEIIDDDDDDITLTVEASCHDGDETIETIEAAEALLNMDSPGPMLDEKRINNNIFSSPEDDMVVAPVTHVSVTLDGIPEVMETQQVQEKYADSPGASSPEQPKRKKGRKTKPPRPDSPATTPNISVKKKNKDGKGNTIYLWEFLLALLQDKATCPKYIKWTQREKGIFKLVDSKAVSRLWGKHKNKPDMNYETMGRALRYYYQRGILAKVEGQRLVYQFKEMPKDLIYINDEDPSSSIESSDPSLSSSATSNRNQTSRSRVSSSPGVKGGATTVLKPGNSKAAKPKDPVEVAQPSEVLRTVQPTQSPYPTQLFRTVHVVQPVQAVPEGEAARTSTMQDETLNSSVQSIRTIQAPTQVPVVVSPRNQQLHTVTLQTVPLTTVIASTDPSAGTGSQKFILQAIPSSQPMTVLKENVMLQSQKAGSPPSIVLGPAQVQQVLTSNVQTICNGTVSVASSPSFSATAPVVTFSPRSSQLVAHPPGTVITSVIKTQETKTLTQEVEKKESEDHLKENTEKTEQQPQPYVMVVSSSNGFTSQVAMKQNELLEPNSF
How it was run: as §1

EHF = molecular target: T5, EHF (Homo sapiens, UniProt Q9NZC4 1-300); conditions: protein: recombinant; tags: N-terminal GST; dsDNA, one strand shown
T5 sequence: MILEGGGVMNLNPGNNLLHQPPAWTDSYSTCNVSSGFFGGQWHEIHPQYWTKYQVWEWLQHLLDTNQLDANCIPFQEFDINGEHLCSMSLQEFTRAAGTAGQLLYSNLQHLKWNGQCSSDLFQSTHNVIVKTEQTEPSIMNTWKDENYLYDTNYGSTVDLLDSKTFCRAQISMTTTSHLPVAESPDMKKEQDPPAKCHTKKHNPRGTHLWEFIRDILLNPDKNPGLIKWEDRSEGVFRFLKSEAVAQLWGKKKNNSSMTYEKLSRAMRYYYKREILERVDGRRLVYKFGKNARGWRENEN
How it was run: as §1

SPI1 = SPI1 (Homo sapiens, UniProt P17947 1-270); conditions: protein: recombinant; tags: N-terminal GST; dsDNA, one strand shown
How it was run: as §1

SPIB = SPIB (Homo sapiens, UniProt Q01892 1-262); conditions: protein: recombinant; tags: N-terminal GST; dsDNA, one strand shown
SPIB, sequence (Q01892 whole entry): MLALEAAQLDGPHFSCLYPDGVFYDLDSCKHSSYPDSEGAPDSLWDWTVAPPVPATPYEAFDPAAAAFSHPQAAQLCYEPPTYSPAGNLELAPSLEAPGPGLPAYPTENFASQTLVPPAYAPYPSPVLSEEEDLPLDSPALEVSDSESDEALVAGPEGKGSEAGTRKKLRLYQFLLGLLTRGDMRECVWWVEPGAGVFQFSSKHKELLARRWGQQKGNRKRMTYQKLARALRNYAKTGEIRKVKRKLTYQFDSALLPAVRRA
How it was run: as §1

ELK3 = molecular target: T6, ELK3 (Homo sapiens, UniProt P41970 1-407); conditions: protein: recombinant; tags: N-terminal GST; dsDNA, one strand shown
T6 sequence: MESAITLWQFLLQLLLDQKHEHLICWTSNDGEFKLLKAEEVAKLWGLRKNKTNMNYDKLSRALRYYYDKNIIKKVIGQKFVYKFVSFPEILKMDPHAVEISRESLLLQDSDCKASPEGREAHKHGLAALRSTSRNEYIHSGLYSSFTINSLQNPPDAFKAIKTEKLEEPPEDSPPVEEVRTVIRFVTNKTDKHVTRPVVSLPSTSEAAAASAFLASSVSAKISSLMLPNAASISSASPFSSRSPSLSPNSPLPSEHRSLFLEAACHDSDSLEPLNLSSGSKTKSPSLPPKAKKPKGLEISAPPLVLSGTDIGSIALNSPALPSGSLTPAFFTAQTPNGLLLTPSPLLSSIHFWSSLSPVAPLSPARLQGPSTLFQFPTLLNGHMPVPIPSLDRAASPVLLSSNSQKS
How it was run: as §1

FEV = molecular target: T7, FEV (Homo sapiens, UniProt Q99581 1-238); conditions: protein: recombinant; tags: N-terminal GST; dsDNA, one strand shown
T7 sequence: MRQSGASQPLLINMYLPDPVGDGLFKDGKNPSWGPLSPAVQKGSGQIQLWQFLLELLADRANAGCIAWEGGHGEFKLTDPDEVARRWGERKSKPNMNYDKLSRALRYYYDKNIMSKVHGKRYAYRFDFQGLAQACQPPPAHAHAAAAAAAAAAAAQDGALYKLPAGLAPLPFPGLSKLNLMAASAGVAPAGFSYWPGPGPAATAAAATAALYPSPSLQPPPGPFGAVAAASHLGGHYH
How it was run: as §1

ETV5 = ETV5 (Homo sapiens, UniProt P41161 1-510); conditions: protein: recombinant; tags: N-terminal GST; dsDNA, one strand shown
ETV5, sequence (P41161 whole entry): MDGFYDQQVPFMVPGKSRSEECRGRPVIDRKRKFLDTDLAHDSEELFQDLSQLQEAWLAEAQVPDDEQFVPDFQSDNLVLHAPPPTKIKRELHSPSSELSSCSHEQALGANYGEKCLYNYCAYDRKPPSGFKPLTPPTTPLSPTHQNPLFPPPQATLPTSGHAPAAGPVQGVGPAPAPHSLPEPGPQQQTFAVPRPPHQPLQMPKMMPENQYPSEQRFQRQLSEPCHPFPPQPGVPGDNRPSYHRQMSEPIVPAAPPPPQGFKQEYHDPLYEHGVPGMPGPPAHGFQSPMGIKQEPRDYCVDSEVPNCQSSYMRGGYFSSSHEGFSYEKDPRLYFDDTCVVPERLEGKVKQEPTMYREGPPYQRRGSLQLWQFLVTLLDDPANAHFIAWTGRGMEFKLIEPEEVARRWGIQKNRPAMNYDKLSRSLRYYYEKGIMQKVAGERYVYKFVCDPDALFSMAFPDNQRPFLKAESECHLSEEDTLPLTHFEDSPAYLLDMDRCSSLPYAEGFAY
How it was run: as §1

HSF1 = HSF1 (Homo sapiens, UniProt Q00613 1-529); conditions: protein: recombinant; tags: N-terminal GST; chain copies: 3; dsDNA, one strand shown
HSF1, sequence (Q00613 whole entry): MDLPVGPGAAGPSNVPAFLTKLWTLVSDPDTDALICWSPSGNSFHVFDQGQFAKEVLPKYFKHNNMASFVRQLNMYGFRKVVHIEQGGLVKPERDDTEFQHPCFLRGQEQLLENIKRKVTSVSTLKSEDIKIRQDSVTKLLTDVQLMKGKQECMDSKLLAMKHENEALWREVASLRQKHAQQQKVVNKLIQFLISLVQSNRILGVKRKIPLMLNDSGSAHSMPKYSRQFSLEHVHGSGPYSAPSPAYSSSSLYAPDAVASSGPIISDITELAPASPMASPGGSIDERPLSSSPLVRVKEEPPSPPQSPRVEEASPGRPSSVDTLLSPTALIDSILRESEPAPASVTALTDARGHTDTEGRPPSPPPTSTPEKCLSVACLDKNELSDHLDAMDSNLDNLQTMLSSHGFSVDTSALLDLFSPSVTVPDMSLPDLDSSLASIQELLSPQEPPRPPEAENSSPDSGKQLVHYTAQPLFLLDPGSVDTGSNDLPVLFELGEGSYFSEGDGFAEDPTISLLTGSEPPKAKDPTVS
How it was run: as §1

SPIC = molecular target: T8, SPIC (Homo sapiens, UniProt Q8N5J4 1-248); conditions: protein: recombinant; tags: N-terminal GST; dsDNA, one strand shown
T8 sequence: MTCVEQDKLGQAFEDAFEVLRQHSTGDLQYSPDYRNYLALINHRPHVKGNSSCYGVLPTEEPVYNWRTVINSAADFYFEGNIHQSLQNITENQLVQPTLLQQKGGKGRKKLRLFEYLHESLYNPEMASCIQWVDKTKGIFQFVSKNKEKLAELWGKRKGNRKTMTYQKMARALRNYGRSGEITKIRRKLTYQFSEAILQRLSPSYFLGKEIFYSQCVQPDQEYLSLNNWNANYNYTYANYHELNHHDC
How it was run: as §1

ELF4 = ELF4 (Homo sapiens, UniProt Q99607 1-663); conditions: protein: recombinant; tags: N-terminal GST; dsDNA, one strand shown
ELF4, sequence (Q99607 whole entry): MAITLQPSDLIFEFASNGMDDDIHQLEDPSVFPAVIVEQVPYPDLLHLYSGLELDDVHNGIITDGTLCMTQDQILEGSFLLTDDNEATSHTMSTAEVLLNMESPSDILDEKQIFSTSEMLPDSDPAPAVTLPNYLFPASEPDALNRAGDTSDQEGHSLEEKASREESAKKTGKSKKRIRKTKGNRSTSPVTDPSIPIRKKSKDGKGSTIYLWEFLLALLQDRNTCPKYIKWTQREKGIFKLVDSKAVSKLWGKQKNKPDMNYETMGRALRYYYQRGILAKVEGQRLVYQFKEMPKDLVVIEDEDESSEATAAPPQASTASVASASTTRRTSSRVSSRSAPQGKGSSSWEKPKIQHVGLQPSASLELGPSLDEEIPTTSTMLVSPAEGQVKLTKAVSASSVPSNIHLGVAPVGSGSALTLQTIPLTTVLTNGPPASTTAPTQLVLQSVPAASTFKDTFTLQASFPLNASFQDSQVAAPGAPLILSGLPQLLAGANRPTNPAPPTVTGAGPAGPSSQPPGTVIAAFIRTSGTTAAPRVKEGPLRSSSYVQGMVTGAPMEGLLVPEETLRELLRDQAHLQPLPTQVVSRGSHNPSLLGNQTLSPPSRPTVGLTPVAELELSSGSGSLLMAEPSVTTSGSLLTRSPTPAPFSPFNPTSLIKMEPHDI
How it was run: as §1

ELK4 = molecular target: T9, ELK4 (Homo sapiens, UniProt P28324-2 1-405); conditions: protein: recombinant; tags: N-terminal GST; dsDNA, one strand shown
T9 sequence: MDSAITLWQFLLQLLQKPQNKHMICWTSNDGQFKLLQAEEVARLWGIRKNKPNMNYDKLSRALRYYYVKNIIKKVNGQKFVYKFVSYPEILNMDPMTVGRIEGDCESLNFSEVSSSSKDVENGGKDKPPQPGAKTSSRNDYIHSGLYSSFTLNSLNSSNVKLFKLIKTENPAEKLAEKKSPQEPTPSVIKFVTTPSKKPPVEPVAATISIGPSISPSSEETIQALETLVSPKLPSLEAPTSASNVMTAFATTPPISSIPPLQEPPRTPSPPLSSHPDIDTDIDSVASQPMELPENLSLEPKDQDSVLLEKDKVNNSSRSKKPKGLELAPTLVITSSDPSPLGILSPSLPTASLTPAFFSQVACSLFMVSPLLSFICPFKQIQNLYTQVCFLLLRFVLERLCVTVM
How it was run: as §1

ETV2 = molecular target: T10, ETV2 (Homo sapiens, UniProt O00321 1-342); conditions: protein: recombinant; tags: N-terminal GST; dsDNA, one strand shown
T10 sequence: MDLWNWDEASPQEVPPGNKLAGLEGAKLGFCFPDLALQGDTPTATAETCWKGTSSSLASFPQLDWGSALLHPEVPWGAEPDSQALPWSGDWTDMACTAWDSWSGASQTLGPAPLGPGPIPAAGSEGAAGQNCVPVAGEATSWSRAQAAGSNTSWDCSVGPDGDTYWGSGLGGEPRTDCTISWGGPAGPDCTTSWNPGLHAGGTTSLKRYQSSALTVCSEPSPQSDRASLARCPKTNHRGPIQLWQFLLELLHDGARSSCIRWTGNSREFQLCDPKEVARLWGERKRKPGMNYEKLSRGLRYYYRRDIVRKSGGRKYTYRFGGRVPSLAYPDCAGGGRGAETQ
How it was run: as §1

ELF3 = molecular target: T11, ELF3 (Homo sapiens, UniProt P78545 1-371); conditions: protein: recombinant; tags: N-terminal GST; dsDNA, one strand shown
T11 sequence: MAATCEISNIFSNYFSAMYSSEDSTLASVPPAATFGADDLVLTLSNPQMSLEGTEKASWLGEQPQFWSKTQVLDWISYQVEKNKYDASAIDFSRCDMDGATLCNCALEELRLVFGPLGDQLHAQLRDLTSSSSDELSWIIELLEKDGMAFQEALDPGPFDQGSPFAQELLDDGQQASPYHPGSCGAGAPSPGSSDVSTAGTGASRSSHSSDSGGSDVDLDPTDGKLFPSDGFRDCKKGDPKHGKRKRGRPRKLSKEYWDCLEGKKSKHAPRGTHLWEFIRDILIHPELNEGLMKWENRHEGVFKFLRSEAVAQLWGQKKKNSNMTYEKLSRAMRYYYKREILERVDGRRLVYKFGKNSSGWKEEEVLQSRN
How it was run: as §1

CRX = CRX (Homo sapiens, UniProt O43186 1-299); conditions: protein: recombinant; tags: N-terminal GST; dsDNA, one strand shown
CRX, sequence (O43186 whole entry): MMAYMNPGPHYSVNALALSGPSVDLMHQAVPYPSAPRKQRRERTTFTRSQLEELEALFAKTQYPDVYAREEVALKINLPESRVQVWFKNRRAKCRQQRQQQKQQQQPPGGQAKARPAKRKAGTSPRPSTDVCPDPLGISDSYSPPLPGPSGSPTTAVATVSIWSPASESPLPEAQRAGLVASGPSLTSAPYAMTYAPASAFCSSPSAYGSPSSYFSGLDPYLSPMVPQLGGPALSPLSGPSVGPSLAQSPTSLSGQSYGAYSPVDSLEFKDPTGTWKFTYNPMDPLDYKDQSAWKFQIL
How it was run: as §1

ETV1 = ETV1 (Homo sapiens, UniProt P50549 1-477); conditions: protein: recombinant; tags: N-terminal GST; dsDNA, one strand shown
ETV1, sequence (P50549 whole entry): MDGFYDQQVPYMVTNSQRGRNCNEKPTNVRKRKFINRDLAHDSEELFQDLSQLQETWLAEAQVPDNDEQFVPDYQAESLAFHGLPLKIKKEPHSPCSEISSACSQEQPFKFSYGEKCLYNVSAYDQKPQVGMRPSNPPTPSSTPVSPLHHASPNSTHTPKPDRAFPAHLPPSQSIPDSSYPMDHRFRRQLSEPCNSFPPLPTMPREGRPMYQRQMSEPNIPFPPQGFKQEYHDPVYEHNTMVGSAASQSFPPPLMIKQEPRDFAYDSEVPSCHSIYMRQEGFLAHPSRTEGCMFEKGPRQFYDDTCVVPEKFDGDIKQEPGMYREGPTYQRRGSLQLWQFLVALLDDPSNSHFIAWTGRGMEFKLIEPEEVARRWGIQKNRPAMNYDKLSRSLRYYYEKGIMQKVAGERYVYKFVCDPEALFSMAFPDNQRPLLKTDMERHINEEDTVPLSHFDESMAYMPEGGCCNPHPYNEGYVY
How it was run: as §1

Sequence: TGTAAA
- binding signal (FLI1): 1.22 fold enrichment (6-mer frequency, TF over GST control)
- binding signal (ELK1): 1.06 fold enrichment (6-mer frequency, TF over GST control)
- binding signal (GABPA): 1.08 fold enrichment (6-mer frequency, TF over GST control)
- binding signal (ERG): 1.15 fold enrichment (6-mer frequency, TF over GST control)
- binding signal (ELF1): 1.14 fold enrichment (6-mer frequency, TF over GST control)
- binding signal (EHF): 1.13 fold enrichment (6-mer frequency, TF over GST control)
- binding signal (SPI1): 1.26 fold enrichment (6-mer frequency, TF over GST control)
- binding signal (SPIB): 1.2 fold enrichment (6-mer frequency, TF over GST control)
- binding signal (ELK3): 1.09 fold enrichment (6-mer frequency, TF over GST control)
- binding signal (FEV): 1.08 fold enrichment (6-mer frequency, TF over GST control)
- binding signal (ETV5): 1.16 fold enrichment (6-mer frequency, TF over GST control)
- binding signal (HSF1): 1.2 fold enrichment (6-mer frequency, TF over GST control)
- binding signal (SPIC): 1.24 fold enrichment (6-mer frequency, TF over GST control)
- binding signal (ELF4): 1.13 fold enrichment (6-mer frequency, TF over GST control)
- binding signal (ELK4): 1.1 fold enrichment (6-mer frequency, TF over GST control)
- binding signal (ETV2): 1.16 fold enrichment (6-mer frequency, TF over GST control)
- binding signal (ELF3): 1.23 fold enrichment (6-mer frequency, TF over GST control)
- binding signal (CRX): 1.2 fold enrichment (6-mer frequency, TF over GST control)
- binding signal (ETV1): 1.14 fold enrichment (6-mer frequency, TF over GST control)
